According to PubChem BioAssay (NCI):
About 83,000 compounds went through this panel and 20% of them were active in at least one assay; those are over-represented in the sample as a whole.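 Values shown are percent growth following 48 h exposure of cells in 96-well plates to a single concentration of compound; below 10 was considered active.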 Values without a mark were called inactive. Activity calls are given as the source filed them.

Columns and labels:
Experiment in all cases: NCI-60 one-dose screen, 48 h (100 = growth as untreated, 0 = no growth, -100 = all killed)
Conditions in all cases: 10 µM unless noted
HCT-15 colon = tested on: HCT-15 colon
HT29 colon = tested on: HT29 colon
SNB-75 CNS = tested on: SNB-75 CNS
SNB-19 CNS = tested on: SNB-19 CNS
U251 CNS = tested on: U251 CNS
PC-3 prostate = tested on: PC-3 prostate
SK-MEL-5 melanoma = tested on: SK-MEL-5 melanoma
UACC-62 melanoma = tested on: UACC-62 melanoma
LOX IMVI melanoma = tested on: LOX IMVI melanoma
SK-MEL-28 melanoma = tested on: SK-MEL-28 melanoma
SK-MEL-2 melanoma = tested on: SK-MEL-2 melanoma
EKVX NSCLC = tested on: EKVX NSCLC
SN12C renal = tested on: SN12C renal
UO-31 renal = tested on: UO-31 renal
TK-10 renal = tested on: TK-10 renal
ACHN renal = tested on: ACHN renal
CAKI-1 renal = tested on: CAKI-1 renal
A498 renal = tested on: A498 renal
CCRF-CEM leukemia = tested on: CCRF-CEM leukemia
MOLT-4 leukemia = tested on: MOLT-4 leukemia

Row | SMILES | growth (HCT-15 colon) | growth (HT29 colon) | growth (SNB-75 CNS) | growth (SNB-19 CNS) | growth (U251 CNS) | growth (PC-3 prostate) | growth (SK-MEL-5 melanoma) | growth (UACC-62 melanoma) | growth (LOX IMVI melanoma) | growth (SK-MEL-28 melanoma) | growth (SK-MEL-2 melanoma) | growth (EKVX NSCLC) | growth (SN12C renal) | growth (UO-31 renal) | growth (TK-10 renal) | growth (ACHN renal) | growth (CAKI-1 renal) | growth (A498 renal) | growth (CCRF-CEM leukemia) | growth (MOLT-4 leukemia)
1 | CCCCNc1ccc2c3c(cccc13)C(=O)N(NCC(O)COc1ccc3c(C)cc(=O)oc3c1)C2=O (configuration not stated) | 77.3% | 100% | 94.1% | 83.9% | 96.5% | 84% | 77.9% | 69.2% | 81.3% | 103% | 96.9% | 77.4% | 94.5% | 43.5% | 153% | 86.2% | 85.6% | 89.2% | 84.2% | 77.7%
2 | O=C(c1ccc(O)cc1)C1[C@H](c2ccccc2Br)[C@@H](c2ccccc2)NC12C(=O)Nc1ccccc12 (some centres not stated) | 34.7% | -7.42% (active) | 36.8% | 58.5% | 7.5% (active) | 18.2% | 28.1% | 31.9% | 5.24% (active) | 59.3% | -3.4% (active) | 28.3% | 30.2% | 28.9% | 49.9% | 25.9% | 23.6% | 52.1% | 21.3% | 
3 | CN(C)c1nc(NCCNS(=O)(=O)c2ccc(C(=O)/C=C/c3ccc(Cl)cc3)cc2)nc(N2CCOCC2)n1 | -53% (active) | -80.6% (active) | 45.4% | 60% | -92% (active) | 21.1% | 46.2% | 52.5% | -94.3% (active) | 76.6% | 68.9% | 49.6% | 53.4% | -61% (active) | 62.5% | 21.8% | -61.2% (active) | 87.6% | 3.45% (active) | 3.71% (active)
4 | C=CC(=O)N1CCN(c2ccc3nc4c(nc3c2C(F)(F)F)C(=O)c2ncccc2C4=O)CC1 | 1.18% (active) | 11.8% | 82.3% | 32.3% | -17.3% (active) | -4.79% (active) | -98.6% (active) | -60% (active) | -8.11% (active) | 30.5% | 39.8% | 30.4% | -44% (active) | 35.7% | 111% | 28.3% | 36% | 134% | -17.5% (active) | -37.8% (active)
5 | Cc1cccc(NCC(=O)N2CCN(c3ncnc4c3cnn4-c3ccccc3)CC2)c1 | 72.9% | 83.5% | 53.5% | 88.9% | 87.1% | 70% | 37.5% | 34.6% | 53.8% | 59% | 46.7% | 53.7% | 76.9% | 34.3% | 93.8% | 45.4% | 47.8% | 108% | 62.7% | 
6 | COc1ccc(C(=O)C[n+]2cccc3c4ccccc4ccc32)cc1 | 87.5% | 20.4% | 82.1% | 31.4% | 28.2% | 27.5% | -31.4% (active) | 55.7% | 46.1% | 67% | 56.3% | 43.2% | 17.4% | 56.5% | 73.6% | 79% | 79% | 102% | 52.5% | 32%
7 | CCC1(OC(=O)c2ccccc2SSCCOC(=O)CCCCC2SCC3NC(=O)NC32)C(=O)OCc2c1cc1n(c2=O)Cc2cc3ccccc3nc2-1 (configuration not stated) | 64.7% | 67.8% | 81.3% | 36.7% | 36.2% | 37.4% | 21.1% | 17.7% | 33.9% | 96% | 103% | 52.1% | 32.3% | 38.4% | 94.8% | 20.3% | 10.5% | 104% | 9.01% (active) | 
